Screening results from PubChem BioAssay.
HCV inhibitor – blocks hepatitis C virus; Huh7.5.1 HCVcc-Cre infection, luciferase reporter, 44 h; Potency, µM (titrated, usually from 41.8 µM), hits mostly inhibitors; actives 3.4% (n = 340,000)
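1,000 cells/well; 4 h culture; + compound; + HCVcc-Cre (~0.5 moi); 44 h; luciferase substrate, RT 15 min; read 15 sec.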
CHX counter – affects cycloheximide protein synthesis inhibition readout, counter-screen; cell reporter, cycloheximide protein synthesis inhibition counterscreen; max response, %; actives 12% (n = 300,000); AID 2314; in the data active = max response mostly above about 13%, no sharp cut-off; inactive = mostly below about 14%; also: read at 38.3 µM for the half of the compounds with a filed dose
Pf growth 96h – P. falciparum growth inhibition at 96 hours; Potency, µM (titrated, usually from 28.7 µM), hits mostly inhibitors; P. falciparum luciferase reporter growth, 96 h; actives 6.9% (n = 320,000)
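96 h incubation, 37 C, 5% CO2, of luciferase-reporter P. falciparum-infected RBCs (2% hematocrit, 0.05% parasitemia final) with test compounds; endpoint luminescence.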
HCMV inh – inhibitors of human cytomegalovirus. HFF cells, HCMV-luciferase reporter, 72 h; active compounds read low. activity change, negative = inhibition, % at 57.5 µM. actives 4.5% (n = 410,000); in the data active = activity change below about -60%; inconclusive = no clear call, values can overlap the other calls; inactive = above about -39%
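Two-dose cell screen: HFF monolayers treated with compounds and infected with luciferase-expressing HCMV at 1 PFU/cell, 72 h at 37C, then lysed for luciferase measurement.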
Shiga inhibitor – Shiga toxin inhibition; actives 9.2% (n = 290,000); inhibition, % at 38.7 µM; Vero cells, Shiga toxin protein synthesis inhibition reporter; in the data active = inhibition mostly above about 28%, no sharp cut-off; inactive = mostly below about 43%
Pf growth 48h – P. falciparum growth inhibition at 48 hours (one generation). P. falciparum luciferase growth in erythrocytes, 48 h. Potency, µM (series often up to 28.7 µM), actives largely listed as inhibitors. actives 5.9% (n = 310,000)
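Cell-based growth assay: transgenic P. falciparum expressing firefly luciferase, cultured in red cells within RPMI 1640 containing 0.5% w/v Albumax, 24 mM bicarbonate and gentamycin. A drop in luciferase activity indicates inhibition.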
Each line names hits and unclear results; the compound was inactive in the other large screens. A selection: hits, their analogues and other compounds. The true share with any hit is near 21%. Unless noted, calls follow the shape of the dose curve; as a rule, active = well fitted inhibition curve with a large enough effect; inconclusive = small, poorly fitted or top-dose-only effect, or another doubt; inactive = no such curve, though single readings can be large or run the other way.

CCCCNS(=O)(=O)c1ccc2nc(SCC(=O)Nc3cccc(F)c3)[nH]c2c1	none
COC(=O)[C@]1(C)N[C@H](CN(C)C(=O)Nc2ccc(Cl)cc2)[C@@H]2C(=O)N(C)C(=O)[C@@H]21	none (no result: CHX counter, Pf growth 96h, Shiga inhibitor, Pf growth 48h)
Cc1ccc(C)c(S(=O)(=O)N2CCN(C(=O)CCCc3c[nH]c4ccccc34)CC2)c1	HCV inhibitor inconclusive, Pf growth 96h inconclusive, HCMV inh inconclusive, Pf growth 48h 14.7µM (no result: CHX counter, Shiga inhibitor)
O=C(CNC(=S)N(Cc1ccccc1)Cc1ccccc1F)NCc1ccccc1	Pf growth 96h inconclusive, HCMV inh inconclusive
CC(=O)Nc1ccc(S(=O)(=O)NC(CC(=O)NCCc2ccccc2)C(C)C)cc1 (stereo not drawn)	CHX counter 30.6 (no result: Pf growth 48h)
COc1ccc(/C=C/C(=O)Nc2ccc(C(C)=O)cc2)cc1S(=O)(=O)N1CCOCC1	none (no result: HCV inhibitor, CHX counter, Pf growth 96h, Shiga inhibitor, Pf growth 48h)
CCC(C)(C)n1nnnc1C(c1cc2cc(C)ccc2[nH]c1=O)N1CCCC1 (stereo not drawn)	Pf growth 96h 15µM
O=C1CCc2cc(S(=O)(=O)NCCC(=O)NC3CCCCC3)ccc2N1	none
Cc1csc(NC(=O)CSC2=NS(=O)(=O)c3cc(F)ccc3N2)n1	none (no result: CHX counter, Shiga inhibitor)
O=C(Nc1ccc(Cl)c(Cl)c1)C1=Cc2ccccc2OC1	HCV inhibitor inconclusive, CHX counter 43, Pf growth 96h inconclusive, Shiga inhibitor 66 (no result: Pf growth 48h)
N#Cc1sc(NCc2ccccn2)nc1Cl	none (no result: Pf growth 48h)
COc1ccc(-c2cc(C)no2)cc1S(=O)(=O)Nc1cccc(C(F)(F)F)c1	none (no result: HCV inhibitor, CHX counter, Pf growth 96h, Shiga inhibitor, Pf growth 48h)
O=C(O)c1ccc(N2CCCCC2)cc1	Pf growth 96h inconclusive
CC(=O)c1c(C)[nH]c(C(=O)CSc2nnc(-c3ccco3)n2Cc2ccccc2)c1C	HCV inhibitor inconclusive, Pf growth 96h 0.059µM, Pf growth 48h inconclusive
CC(Sc1nc2ccccc2c(=O)n1C)C(=O)Nc1ccc2c(c1)OCCO2 (stereo not drawn)	HCV inhibitor 10µM, Pf growth 96h 0.165µM, HCMV inh -80.1, Pf growth 48h 0.147µM (no result: CHX counter, Shiga inhibitor)
Cc1noc(N)c1C(=O)Nc1ccc(F)cc1	Pf growth 96h 2.1µM
COc1ccc(-c2nc3ccccn3c2Cl)cc1	HCV inhibitor inconclusive, CHX counter 41
N#Cc1ccc(N2Cc3ccccc3C2=NC(=O)c2cccs2)cc1	HCV inhibitor inconclusive, CHX counter 38, Shiga inhibitor active
Cc1cccc(OC2(c3ccccc3)OC(=O)c3ccccc32)c1C (stereo not drawn)	Pf growth 96h 9.28µM, Pf growth 48h inconclusive (no result: HCV inhibitor)
COc1ccc2cc(CN(CC3CCCO3)C(=S)Nc3ccccc3)c(=O)[nH]c2c1 (stereo not drawn)	HCV inhibitor inconclusive, Pf growth 96h inconclusive, HCMV inh -72.8, Pf growth 48h 9.28µM
N#Cc1sc2nc3c(cc2c1N)CCCC3	CHX counter 23, Pf growth 96h 12µM, HCMV inh -64
COc1ccc(NC(=O)CSc2oc(-c3cccs3)nc2S(=O)(=O)c2ccccc2)c(OC)c1	none (no result: HCV inhibitor, CHX counter, Pf growth 96h, Shiga inhibitor, Pf growth 48h)
COc1ccc(-n2nc3cc(N)c(Br)cc3n2)cc1	HCV inhibitor inconclusive, CHX counter 30, Pf growth 96h inconclusive (no result: Shiga inhibitor)
C=CCn1c(SCC(=O)N(C)C2CCS(=O)(=O)C2)nnc1-c1ccccc1 (stereo not drawn)	none (no result: CHX counter, Shiga inhibitor)
COc1ccc(C(=O)Cn2nnc(-c3ccccc3NC(=O)C3CCCCC3)n2)cc1	Pf growth 48h 11.7µM (no result: Pf growth 96h)
CCOC(=O)C1(CC2CCCCO2)CCN(C(=O)Nc2ccc(C)c(C)c2)CC1 (stereo not drawn)	HCV inhibitor inconclusive, Pf growth 96h inconclusive, Pf growth 48h inconclusive
CCOCCCNC(=O)c1cc(-c2ccc(Br)s2)nc2ccccc12	Pf growth 96h 10.4µM (no result: Pf growth 48h)
CCOc1ccc(C(=O)N[C@H](C(=O)Nc2ccc(OC)c(S(=O)(=O)N3CCOCC3)c2)C(C)C)cc1	Pf growth 96h inconclusive, Pf growth 48h inconclusive
Cc1ccc2[nH]c(=O)c(C(c3nnnn3C(C)(C)C)N3CCN(C(=O)c4ccco4)CC3)cc2c1 (stereo not drawn)	HCV inhibitor inconclusive, Pf growth 96h inconclusive, Pf growth 48h 9.3µM
CN1CCN(S(=O)(=O)c2csc(C(N)=O)c2)CC1	none
Cc1ccc(-c2nc(CSCC(=O)N3CCN(C(=O)c4ccco4)CC3)c(C)o2)cc1	HCV inhibitor inconclusive (no result: Pf growth 48h)
COc1ccc(NC(=O)C2CCCO2)c(OC)c1 (stereo not drawn)	Pf growth 96h inconclusive
COc1ccc(Nc2nc(N)nc(CSc3nccn3C)n2)cc1	CHX counter 36, Shiga inhibitor 73
